13 compounds from the supplement of paper PMC6522484 can be followed below.

The test system of assay [1] is DLD1. Briefly: cell viability (CellTiter-Glo) relative to plate median (fraction of plate median); higher = more viable cells. Conditions: 5 µM; treatment time 24 h; reporter: 7TFP. The method, boiled down:
(§1)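 Colorectal cancer lines with stably integrated lentiviral TCF/Wnt firefly luciferase reporters received library compounds at a final 5 µM, 24 h after seeding into 384-well plates, for a 24 h exposure. Reported figures are plate-median-normalised firefly luciferase or CellTiterGlo luminescence per well. They average two independent replicates.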
A general note: Cellular ATP, detected with luciferase, serves as a proxy for viable cell number.

A further assay concerns HCT116. The assay is described as above. Conditions: 5 µM; treatment time 24 h; reporter: TCF4/Wnt. In a few lines: as §1
In assay [2] the test system is SW480. The description is as above. Conditions: 5 µM; treatment time 24 h; reporter: 7TFP. In a few lines:
as §1

In assay [3] the test system is DLD1. Briefly: TCF/Wnt firefly luciferase reporter signal relative to plate median (fraction of plate median); higher = higher Wnt reporter signal. Conditions: 5 µM; treatment time 24 h; reporter: 7TFP. In a few lines: as §1
The subject of assay [4] is SW480. The assay is described as above. Conditions: 5 µM; treatment time 24 h; reporter: 7TFP. The method, boiled down:
as §1

The structures appear in SMILES notation. ± gives the standard deviation of the averaged measurements.

As for `COC1=C[C@@H]2[C@@H]3Cc4ccc(OC)c(O)c4[C@]2(CCN3C)CC1=O`, the cell viability with DLD1 [1] came out at 0.973 ± 0.0085; in the assay with HCT116 it was 0.925 ± 0.017; in the assay with SW480 [2], 0.987 ± 0.033. Besides, the results for the “TCF/Wnt firefly luciferase reporter signal” value with DLD1 [3] and in the assay with SW480 [4] were 1.03 ± 0.11 and 0.997 ± 0.16, respectively.
For `C[N+]1(C)[C@@H]2C[C@@H](OC(=O)[C@H](CO)c3ccccc3)C[C@H]1[C@@H]1O[C@@H]12`, the figures for the cell viability in the assay with DLD1 [1], in the assay with HCT116 and with SW480 [2] were 1.09 ± 0.021, 0.971 ± 0.069 and 1.035 ± 0.0071, respectively. The entries for the “TCF/Wnt firefly luciferase reporter signal” value in the assay on DLD1 [3] and in the assay on SW480 [4] were 0.9885 ± 0.005 and 1.085 ± 0.0071, respectively.
Turning to `CC1=CCCC2C1(C)CCC(C)C2(C)CC/C(C)=C/Cn1c[n+](C)c2c(N)ncnc21` (stereo not given) [AGELASINE (stereochemistry of diterpene unknown)], the values for the cell viability in the assay with DLD1 [1], with HCT116 and with SW480 [2] were 1.02 ± 0.14, 1.06 ± 0.071 and 0.94 ± 0.015, respectively. Further, the “TCF/Wnt firefly luciferase reporter signal” value in the assay on DLD1 [3] turned out to be 1.18 ± 0.092; in the assay with SW480 [4], 1.07 ± 0.078.
`CN1C[C@H](C(=O)N[C@]2(C)O[C@@]3(O)[C@@H]4CCCN4C(=O)[C@H](Cc4ccccc4)N3C2=O)C[C@@H]2c3cccc4[nH]cc(c34)C[C@H]21`: the cell viability with DLD1 [1] was determined as 0.89 ± 0.098; in the assay with HCT116, 0.878 ± 0.054; in the assay on SW480 [2], 1 ± 0.037. Also, the entries for the “TCF/Wnt firefly luciferase reporter signal” value in the assay on DLD1 [3] and in the assay on SW480 [4] were 0.9 ± 0.052 and 0.884 ± 0.0057, respectively.
As to `COc1ccc(OC)c(C(O)C(C)N)c1` (stereo not given), the cell viability came out at 0.976 ± 0.1 with DLD1 [1], 0.974 ± 0.037 in the assay on HCT116 and 0.926 ± 0.029 with SW480 [2]. Besides, the “TCF/Wnt firefly luciferase reporter signal” value amounted to 0.976 ± 0.031 in the assay with DLD1 [3] and 1.13 ± 0.11 in the assay with SW480 [4].
Take `COc1cc2c(cc1OC)[C@@H]1C(=O)c3ccc4oc(C(C)C)cc4c3O[C@@H]1CO2`: the cell viability in the assay on DLD1 [1] came out at 0.923 ± 0.052; in the assay with HCT116, 0.875 ± 0.14; with SW480 [2], 0.75 ± 0.021. Moreover, the “TCF/Wnt firefly luciferase reporter signal” value with DLD1 [3] worked out at 0.974 ± 0.028; with SW480 [4], 0.749 ± 0.052.
Taken in the same sequence, the figures for `CCCC(C)C1(CC)C(=O)NC(=S)NC1=O` (stereo not given) were 1.005 ± 0.0071, 1.03 ± 0.11, 1.02 ± 0.035, 1.16 ± 0.15 and 0.974 ± 0.065.
As to `C=CCSSCC=C`, the cell viability with DLD1 [1] is 1.055 ± 0.0071; in the assay on HCT116, 1.045 ± 0.0071; in the assay with SW480 [2], 1.05 ± 0.078. Moreover, the figures for the “TCF/Wnt firefly luciferase reporter signal” value in the assay on DLD1 [3] and in the assay with SW480 [4] were 1.1 ± 0.085 and 0.95 ± 0.13, respectively.
As for `CC(C)(C)NCC(O)c1ccccc1Cl` (stereo not given), the cell viability in the assay with DLD1 [1] was determined as 1.045 ± 0.0071; with HCT116 it was 1.04 ± 0.079; in the assay with SW480 [2] it was 1.04 ± 0.028. Moreover, the “TCF/Wnt firefly luciferase reporter signal” value with DLD1 [3] stood at 0.949 ± 0.027; in the assay with SW480 [4] it was 1.06 ± 0.057.
Taken in the same sequence, the figures for `COc1ccc(C(CN(C)C)C2(O)CCCCC2)cc1` (stereo not given) were 1.06 ± 0.014, 0.972 ± 0.035, 1.03 ± 0.044, 0.924 ± 0.069 and 0.907 ± 0.029.
As for `CNNC`, the cell viability in the assay on DLD1 [1] was 0.936 ± 0.021; in the assay on HCT116, 0.866 ± 0.11; with SW480 [2], 0.945 ± 0.017. In addition, the “TCF/Wnt firefly luciferase reporter signal” value was determined as 1.03 ± 0.14 with DLD1 [3] and 0.894 ± 0.14 in the assay on SW480 [4].
Regarding `COc1ccc2c3c([nH]c2c1)C(C)=NCC3`, the cell viability in the assay on DLD1 [1] came out at 1.03 ± 0.059; in the assay with HCT116, 0.971 ± 0.069; in the assay on SW480 [2] it was 0.999 ± 0.03. The “TCF/Wnt firefly luciferase reporter signal” value is 1.25 ± 0.021 with DLD1 [3] and 1.15 ± 0.071 with SW480 [4].
The corresponding values for `c1ccc(/N=N/c2ccccc2)cc1` are 1.03 ± 0.021, 0.981 ± 0.027, 1.04 ± 0.028, 1.04 ± 0.088 and 0.986 ± 0.091.
